# ChEMBL document CHEMBL4513135, “CO-ADD screening of IQOG CSIS (Spain) compounds”
# Entries with a potency or affinity are not part of this list.
# Key:
# [1] = tested on: Klebsiella pneumoniae; settings: Concentration 32 ug.mL-1; ASSAY_TEST Inhibition of Bacterial Growth; detection method Absorption (OD600); MEDIA CAMHB; plate type 384well; NBS; CORNING #3640; time 18 hr
# [2] = tested on: Candida albicans; settings: 32 ug/mL
# [3] = tested on: Cryptococcus neoformans; settings: Concentration 32 ug.mL-1; ASSAY_TEST Inhibition of Fungal Growth; detection method Resazurin; Absorption (OD600-OD570); plate type 384well; NBS; CORNING #3640
SMILES,Inhibition [1],Inhibition [2],Inhibition [3]
C/C=C(/C#N)C(=O)OC,5.34%,-0.41%,-2.55%
C#CCN(C)Cc1cc2cc(OCCCC3CCN(C(=O)OC(C)(C)C)CC3)ccc2n1C,-9.9%,1.82%,-6.45%
COc1cc(C2CC2(N)C(=O)O)ccc1O (stereo not given),3.5%,-0.44%,-0.8%
CCOC(=O)CCc1c[nH]c2ccccc12,-13.33%,5.29%,-6.58%
COc1cccc(C2c3c(ccc4ccccc34)OC(=NBr)C2(Br)C#N)c1 (stereo not given),33.1%,26.4%,-22.56%
C#CCNc1nc(OC)c(C#N)c(-c2ccccc2)c1C#N,13.71%,1.22%,-26.89%
COc1ccc(-c2cc(-c3cc4c(OC)ccc(OC)c4nc3Cl)cc(=O)[nH]2)cc1,5.89%,0.7%,-87.69%
CCOC(=O)c1c(C)[nH]c2ccc(OC)cc12,6.33%,1.53%,-2.15%
N#CC1=C(N)Oc2c(ccc3ccccc23)C1c1c(Cl)cccc1Cl (stereo not given),5.34%,-0.77%,-4.89%
c1ccc(COc2ccc3[nH]ccc3c2)cc1,11.46%,-1.1%,-1.93%
CCOC(=O)c1cc2cc(OC)ccc2n1C,-11.12%,0.11%,-3.08%
COc1ccccc1C1C(C#N)=C(N)Oc2c1ccc1ccccc21 (stereo not given),8.71%,1.78%,-34.5%
CC(=O)CCc1c[nH]c2ccccc12,20.76%,1.89%,-0.29%
N#Cc1c(N)nc(NCc2ccccc2)c(C#N)c1-c1ccccc1,-1.47%,0.34%,-28.27%
N#Cc1c(NC2CCC(Cc3ccccc3)CC2)nc(NC2CCN(Cc3ccccc3)CC2)c(C#N)c1-c1ccccc1 (stereo not given),-7.01%,2.46%,-20.4%
Cc1ccc2nc(Cl)c(/C=N/NCc3ccccc3)cc2c1,7.66%,14.7%,-3.59%
N#Cc1cc2c(N)n[nH]c2nc1N,6.95%,0.04%,-4.92%
CCOC(=O)c1cn(C)c2ccccc12,12.15%,7.9%,-4.62%
CCOC(=O)C1=C(C)OC(N)=C(C#N)C1c1ccncc1 (stereo not given),10.54%,-1.5%,-58.29%
CCC(CC)NNC(=O)c1c[nH]c2ccccc12.Cl,14.64%,1.1%,4.78%
